# EPAC1 antag – qHTS for Antagonist of cAMP-regulated guanine nucleotide exchange factor 3 (EPAC1): primary screen. 360,000 tested, 0.14% active. AID 720709, 2013. Potency, µM (top dose mostly 115 µM), without a hit: at the top dose activity change, negative = inhibition, actives largely listed as inhibitors. Rap guanine nucleotide exchange factor 3 (Homo sapiens), O95398. EPAC1 GEF assay, Rap1b-BODIPY-GDP exchange fluorescence;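 note: plate controls were vehicle for no effect and positive control for full effect; nearly all actives have a fitted effect of over 50% in size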
# EPAC1 ag – qHTS for Agonist of cAMP-regulated guanine nucleotide exchange factor 3 (EPAC1): primary screen | Potency, µM (doses to about 154 µM), for the others: at the top dose activation, hits mostly activators | 360,000 tested, 0.073% active | AID 720707, 2013 | EPAC1 agonist qHTS, biochemical assay; response scale: 100% = response to 6.5 mM cAMP | Rap guanine nucleotide exchange factor 3 (Homo sapiens), O95398; note: nearly all actives have a fitted effect of over 60% in size
#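 Read-out is the fluorescence drop as BODIPY-GDP leaves Rap1B (480 nm excitation, 540 nm emission), recorded every 5 minutes over 30 minutes. Reactions held 100 nM EPAC1, 250 nM Rap1B–BODIPY-GDP and 50 uM GDP, with 6.5 mM cAMP setting full activation.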
# EPAC2 ag – qHTS for Agonist of cAMP-regulated guanine nucleotide exchange factor 4 (EPAC2): primary screen. EPAC2 activation, biochemical qHTS; response scale: 100% = 6.5 mM cAMP response. 360,000 tested, 0.079% active. Rap guanine nucleotide exchange factor 4 (Homo sapiens), Q8WZA2. Potency, µM (series often up to 154 µM), inactives show at the top dose activation, most hits filed as activators; note: nearly all actives have a fitted effect of over 50% in size
#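 qHTS, titration series. 100 nM EPAC2 / 250 nM Rap1B-BODIPY-GDP / 50 uM GDP; RT; ex 480/em 540 nm, 5-min reads to 30 min. Norm. to 6.5 mM cAMP = activation.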
# USP1-UAF1 inh – Inhibitors of USP1/UAF1: Primary Screen; recombinant USP1/UAF1, Ub-Rhodamine cleavage fluorescence; Potency, µM (top dose mostly 57.1 µM), for the others: at the top dose activity change, negative = inhibition, usual class: inhibitors; 390,000 tested, 0.23% active; note: % is set by controls: 0 for no effect and ±100 for the full control effect; nearly all actives have a fitted effect of over 60% in size
#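 USP1/UAF1 complex (1 nM) preincubated 15 min at room temperature with compound, then Ub-Rho substrate (150 nM final) added. Kinetic fluorescence at 480/540 nm over 6 reads at 60 s intervals; 50 mM HEPES pH 7.8, 0.5 mM EDTA, 0.1 mg/ml BSA, 1 mM TCEP, 0.01% Tween-20.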
# HEK293 tox – qHTS of GLP-1 Receptor Inverse Agonists: Cytotox Screen; Potency, µM (highest dose often 38.3 µM), inactives show at the highest dose activity change, negative = inhibition, actives largely listed as inhibitors; HEK293 cAMP-luciferase reporter cells, luminescence, 24 h; AID 624418, 2012; 410,000 tested, 0.13% active;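 note: loss of luciferase light is scored as toxicity; % is set by controls: 0 for no effect and ±100 for the full control effect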
#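 Compound-treated cells are incubated 24 hr at 37 deg C under 5% CO2 after a 12 hour attachment period, then luciferase detection reagent is added and luminescence is measured following 12 min at room temperature; lowered signal indicates toxicity.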
# EPAC2 antagonist – qHTS for Antagonist of cAMP-regulated guanine nucleotide exchange factor 2 (EPAC2): primary screen; Potency, µM (titrated, usually from 114 µM), inactives show at the highest dose activity, negative = inhibition, hits mostly inhibitors; EPAC2 GEF exchange of Rap1B-BODIPY-GDP, fluorescence; Rap guanine nucleotide exchange factor 4 (Homo sapiens), Q8WZA2; 360,000 tested, 0.18% active; note: % is set by controls: 0 for no effect and ±100 for the full control effect; nearly all actives have a fitted effect of over 45% in size
# * marks the source's active call; other numbers are inactive results; ? = inconclusive; . = no result shown; [ ] = remark or other dose. Only some compounds are listed: those with a hit (about 0.55% of all), similar ones and a draw of the others. Calls come from the whole dose curve; as a rule, active = well fitted curve in the direction sought with a large enough effect; inconclusive = small, poorly fitted or top-dose-only effect, or another doubt; inactive = no such curve, though single readings can be large; an effect the other way counts as inactive or inconclusive. Potency is the fitted concentration of half-maximal effect.
SMILES,EPAC1 antag,EPAC1 ag,EPAC2 ag,USP1-UAF1 inh,HEK293 tox,EPAC2 antagonist
COc1ccc(/C=N/NC(=O)c2ccccc2O)cc1Cn1cc([N+](=O)[O-])cn1,20.4%,-14.7%,4.2%,-17.5%,1.7%,19.6%
Cc1ccc(-c2nc3ccccc3nc2-c2ccccc2)cc1,-39.6%,11.7%,10.0%,-12.5%,24.4%,?
COc1cc(C(=O)c2ccccc2)c([N+](=O)[O-])cc1OC,-2.7%,-9.2%,3.4%,-13.7%,-6.6%,79.4µM*
CCOc1ccc(-c2nc(SCC(=O)c3ccccc3)n[nH]2)cc1,.,.,.,?,-6.3%,.
CCCn1c(N)c(N(CCOC)C(=O)CSCC(=O)Nc2cccc(C)c2)c(=O)[nH]c1=O,-14.8%,100µM*,2.8%,-20.6%,8.9%,9.1%
O=C(O)c1ccccc1C1=Nc2ccc(O)cc2Oc2cc(O)ccc21,65.8%,100µM*,?,28.2µM*,13.5%,87.6%
CC1=CC(=O)Nc2ccccc2S1,4.5%,8.1%,12.8%,22.4µM*,76.9%,-5.0%
O=C(O)CN1C(=O)/C(=C\c2cccc(OCc3ccc(F)cc3)c2)SC1=S,-23.8%,-1.8%,-6.3%,?,-17.9%,?
CCOc1ccccc1NC(=O)C1CCN(c2nc(-c3ccc(OC)cc3)no2)CC1,61.4%,112µM*,0.2%,-19.8%,3.4%,1.6%
Nc1ccc(S(=O)(=O)Nc2nccs2)cc1N=Nc1ccccc1[N+](=O)[O-],?,12.0%,-1.2%,-16.0%,-24.7%,10µM*
COc1cc(NC(=O)NS(=O)(=O)c2ccc(C)cc2)cc(OC)c1,18.2%,1.2%,-10.4%,-19.4%,-1.8%,16.3%[57.1 µM]
Cc1ccc(S(=O)(=O)C(CNC(=O)C(=O)NCc2ccc(Cl)cc2)c2cccs2)cc1 (centres undefined),.,.,.,10.4%,1.0%,.
COc1cc(CCc2ccccc2)c(C(=O)O)c(O)c1C/C=C(/C)CCC=C(C)C,50.1µM*,-15.9%,-12.6%,?,?,?
O=C(Nc1ccc(N2CCN(c3ccc(F)cc3)CC2)c(C(=O)O)c1)c1ccccc1F,.,.,.,12.9%,4.3%,.
Cc1ccc(C(=O)N/C(=C\c2ccc(-c3ccccc3[N+](=O)[O-])o2)C(=O)NCCCN(C)C)cc1,10.5%,0.8%,14.9%,28.2µM*,6.6%,0.8%
CCc1nc2sc3c(N4CCCCC4)ncnc3c2c2c1CCCC2,.,.,.,-21.5%,-1.1%,.
COc1cc(NCCCC(C)N)c2ncccc2c1 (centres undefined),?,-0.1%,5.9%,5.01µM*,?,-4.3%
Cc1ccc(C)c(S(=O)(=O)Nc2ccc(C(=O)NCC(c3ccco3)N(C)C)cc2)c1 (centres undefined),-10.6%,112µM*,-5.8%,-16.6%,-3.3%,6.5%
CN1/C(=C/C=C(/C#N)C(N)=O)C(C)(C)c2ccccc21,8.1%,1.7%,9.6%,-7.1%,-9.7%,12.7%
COc1ccc2ccc3c(c2c1)N=C[C@]1(O3)N(C)c2ccccc2C1(C)C,?,14.1%,5.3%,?,?,-0.1%
N#Cc1sc2nc(C3CC3)cc(-c3ccccc3)c2c1N,-11.4%,10.3%,7.0%,-25.3%,111.1%,-2.4%
COc1ccc(O)c(/C=C2/SC(=S)N(Cc3ccccc3)C2=O)c1,-7.5%,4.1%,12.1%,?,2.6%,8.0%
CCOC(=O)c1c(CSc2ccccc2)n(C)c2cc(Br)c(OC)c(O)c12,4.1%,10.7%,8.5%,-24.1%,-13.1%,-6.0%
